# Reference: PubChem BioAssay AID602393 (Broad Institute, 2012)
# About 7,000 (2%) of roughly 350,000 compounds were called active. The full list was thinned out, with actives kept by preference. Unmarked numbers belong to inactive results. No stated cut-off is given here; in the data, active means activation above about 40%; inconclusive means no clear call, values can overlap the other calls; inactive means below that.
# Assay: Bmi1 luciferase reporter increase in mESCs, primary screen, esBAF inhibitor project, mouse ES cells, Bmi1 luciferase knock-in, single point (AID 602393);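 further: 0% = median of the plate's neutral control wells and 100% = double that signal; a rise in the Bmi1 reporter signal indicates esBAF inhibition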
# Conditions: 24 h, at 12.5 µM, hits give high values, 100% = twice the neutral-well signal
row,Compound,reporter increase
1,CC(=O)Nc1ccc2c(c1)C(=O)N(C)[C@@H]1CC[C@H](CC(=O)NCc3ccccc3)O[C@H]1CO2,-6.55%
2,O=C(Cc1cccs1)Nc1ccc([N+](=O)[O-])cc1,1.47%
3,O=C(OCC(O)C(O)COC(=O)c1ccccc1)c1ccccc1 (stereo unspecified),-4.1%
4,CN1CCCCN2[C@@H](CO)[C@@H](c3ccc(C4=CCCC4)cc3)[C@@H]2C1,-22.1%
5,Cc1cccc(S(=O)(=O)N2CC[C@@H]3[C@H]2c2cc(C#Cc4ccc(F)cc4)ccc2N[C@@H]3CO)c1,1.22%
6,O=C(c1cccnc1)N1C[C@H]2[C@@H](c3ccccc31)[C@H](CO)N2C(=O)C1CCCCC1,-4.74%
7,C[C@@H]1CN([C@@H](C)CO)C(=O)c2cccc(N(C)C)c2O[C@@H]1CN(C)S(=O)(=O)c1ccccc1,0.064%
8,COc1ccc(/C=N/Nc2nc3ccccc3o2)cc1OC,45.9% (active)
9,C/C(=N\Nc1nncc2ccccc12)c1ccc(Cl)c([N+](=O)[O-])c1,50.9% (active)
10,C[C@H](O)C#Cc1cnc2c(c1)C(=O)N([C@H](C)CO)C[C@H](C)[C@H](CN(C)C(=O)c1ccc(F)cc1)O2,0.158%
11,S=C(Nc1ccccc1)Nc1ccc2ccccc2c1,78.2% (active)
12,COc1ccccc1-c1cccc(-c2nc(C(=O)N3CCN(C)CC3)cc3c2[C@H](CCO)N([S@@](=O)C(C)(C)C)C3)c1,-0.462%
13,O=C(C[C@@H]1C[C@@H]2c3cc(NS(=O)(=O)c4ccc(F)cc4)ccc3O[C@@H]2[C@@H](CO)O1)NCc1ccncc1,-5.57%
14,CCC(=O)N1C[C@@H](C)[C@H](OC)CN(C)C(=O)c2cc(NC(=O)c3cc(C)on3)ccc2OC[C@@H]1C,6.47%
15,C[C@@H]1CN([C@H](C)CO)C(=O)c2cc(Br)cnc2O[C@@H]1CN(C)C(=O)C1CC1,-3.93%
16,C[C@@H]1CN([C@H](C)CO)C(=O)c2cc(-c3cccc(F)c3)cnc2O[C@@H]1CN(C)C,-2.09%
17,COc1cccc(-c2cnc3c(c2)C(=O)N([C@H](C)CO)C[C@H](C)[C@H](CN(C)C(=O)NC(C)C)O3)c1,-3.06%
18,OCCCN1c2ccccc2Nc2nnc(-c3ccccc3)cc21,45.3% (active)
19,CC1CCCC(C)N1C(=O)CN1CCN(c2nc(-c3ccc(F)cc3)cs2)CC1 (stereo unspecified),7.37%
20,O=C(c1ccco1)N1CCN(c2cccc(Cl)c2)CC1,45.4% (active)
21,O=C(NC1=NCCS1)c1ccc(Cl)s1,56.6% (active)

row,Compound,reporter increase
1,Cc1cccnc1CC(C)NC(=O)c1cc(COc2cncc(Cl)c2)on1 (stereo unspecified),9.52%
2,CCNC(=O)[C@@H]1[C@@H](CO)[C@@H]2Cn3c(ccc(-c4ccncc4)c3=O)[C@@H]2N1Cc1cc(F)ccc1F,-2.84%
3,O=C(Nc1nnc(C2CC2)s1)C1=NN(C2CCS(=O)(=O)C2)C(=O)CC1 (stereo unspecified),4.96%
4,CCCn1c(=N)n(CC(=O)c2ccc(Cl)c(Cl)c2)c2ccccc21,3.54%
5,CCc1cc(C(=O)Nc2nnc(C3CC3)s2)sc1C,53.3% (active)
6,CS(=O)(=O)Nc1cccc(C2=NN(S(=O)(=O)c3ccccc3)C(c3cccs3)C2)c1 (stereo unspecified),-7.36%
7,O=C(C[C@@H]1C[C@@H]2c3cc(NS(=O)(=O)c4ccc(F)cc4)ccc3O[C@@H]2[C@H](CO)O1)N1CCCCC1,-3.2%
8,NNC(=O)C1CCCn2c1nc1sc3c(c1c2=O)CCCC3 (stereo unspecified),2.26%
9,Cc1ccc(S(=O)(=O)Nc2ccc3c(c2)C(=O)N([C@@H](C)CO)C[C@@H](C)[C@H](CN(C)Cc2ccncc2)O3)cc1,2.63%
10,CCN(CC)S(=O)(=O)c1ccc2nc(CSc3nnnn3-c3ccc(O)cc3)[nH]c2c1,1.1%
11,C[C@@H]1CN([C@H](C)CO)C(=O)c2cc(NC(=O)CCCN(C)C)ccc2O[C@@H](C)CCCCO[C@@H]1CN(C)Cc1ccncc1,1.15%
12,C[C@@H]1CN([C@H](C)CO)C(=O)Cc2cc(NC(=O)CCCN(C)C)ccc2O[C@H]1CN(C)CC1CCCCC1,-2.32%
13,O=C(Nc1ccc2c(c1)OCCO2)C(C1CC1)N1CCC(Cc2ccccc2)CC1 (stereo unspecified),-12.5%
14,C[C@@H]1CCCCO[C@@H](CN(C)Cc2ccncc2)[C@@H](C)CN([C@@H](C)CO)C(=O)c2cc(N(C)C)ccc2O1,1.32%
15,Cc1ccc(C)c(N2CCN(C(=O)CCc3nc4ccccc4[nH]3)CC2)c1,10.7%
16,CC(C)c1ccc(S(=O)(=O)NC2CCCC2)cc1,1.91%
17,CN(C)C(=O)C[C@H]1CC[C@@H](NC(=O)Nc2cccc(F)c2)[C@H](CO)O1,-0.909%
18,C[C@@H](O)C#Cc1cnc2c(c1)C(=O)N([C@@H](C)CO)C[C@H](C)[C@@H](CN(C)CC1CCCCC1)O2,-1.99%
19,CCNC(=O)C[C@@H]1CC[C@H](NC(=O)NC2CCCCC2)[C@H](CO)O1,-1.71%
20,CC(=O)c1cccc(NC(=O)Nc2ccc(C)cc2)c1,42.2% (active)
21,C[C@@H]1CN([C@H](C)CO)S(=O)(=O)c2ccc(C#CCN(C)C)cc2O[C@@H]1CN(C)C(=O)C1CCCCC1,-0.287%

row,Compound,reporter increase
1,C[C@@H]1CN([C@@H](C)CO)S(=O)(=O)c2ccc(C#Cc3ccccc3F)cc2O[C@H]1CN(C)C(=O)c1ccc2c(c1)OCO2,0.756%
2,COc1ccccc1-c1cn(CC[C@H]2CC[C@H](NC(=O)C3CCOCC3)[C@@H](CO)O2)nn1,0.605%
3,C[C@@H]1CN([C@@H](C)CO)C(=O)Cc2cc(NS(=O)(=O)c3ccc(Cl)cc3)ccc2O[C@H]1CN(C)CC1CCCCC1,3.84%
4,CN1CCN(C(=O)C[C@H]2C[C@@H]3c4cc(NC(=O)NC5CCCC5)ccc4O[C@@H]3[C@@H](CO)O2)CC1,-0.346%
5,CCOC(=O)C1(Cc2cccc(OC)c2)CCN(C(C)CC(C)(C)O)CC1 (stereo unspecified),-4.88%
6,CCC(=O)N1[C@@H]2CN(C(=O)Nc3ccc(Cl)cc3)c3ccccc3[C@@H]2[C@@H]1CO,7.74%
7,O=C(NCC[C@@H]1CC[C@@H](NC(=O)C2CCCC2)[C@H](CO)O1)c1cnccn1,-3.83%
8,O=C(C[C@@H]1CC[C@H]2[C@@H](COC[C@@H](O)CN2S(=O)(=O)c2cccc(F)c2)O1)NCCCN1CCOCC1,2.86%
9,CC(C)(C)NC(=O)c1cc(NC(=O)c2ccco2)cc(NC(=O)c2ccco2)c1,-7.07%
10,CCc1c(C)nc2cc(-c3cccs3)[nH]n2c1=O,48.4% (active)
11,COc1cccc(C(=O)Nc2ccc3nc4n(c(=O)c3c2)CCCCC4)c1,38.2%
12,CN(C)c1ccc(CNC23CN4CN(CN(C4)C2)C3)cc1,2.1%
13,COc1ccccc1NC(=O)N[C@H]1CC[C@H](CCNS(=O)(=O)c2ccc(Cl)cc2)O[C@H]1CO,16.7%
14,C[C@@H]1CN([C@H](C)CO)C(=O)c2c(c3ccccc3n2C)-c2ccccc2CO[C@@H]1CN(C)C(=O)Nc1ccccc1,2.44%
15,COC(=O)c1sc(NC(=O)c2csc3c2CCCC3)nc1C,52.4% (active)
16,COCC1CCN(C(=O)c2ccc3oc(Cc4ccccc4)nc3c2)C1 (stereo unspecified),22.8%
17,O=C(NCCNc1ccc([N+](=O)[O-])cc1Cl)c1ccccc1F,7.96%
18,O=C(C[C@@H]1C[C@H]2c3cc(NS(=O)(=O)c4ccc(F)cc4)ccc3O[C@H]2[C@@H](CO)O1)NCc1ccccc1F,12.4%
19,Fc1ccc2nc(N3CCCCC3)sc2c1,45.1% (active)
20,COc1ccc(S(=O)(=O)N(C)C[C@H]2Oc3ccc(NC(=O)Nc4ccccc4)cc3CC(=O)N([C@H](C)CO)C[C@@H]2C)cc1,-4.23%
21,Cc1c(C(=O)NCC2CCCO2)sc2nc(-c3ccccc3)cn12 (stereo unspecified),63.8% (active)

row,Compound,reporter increase
1,C[C@@H]1CCCCO[C@@H](CN(C)S(=O)(=O)c2ccccc2)[C@H](C)CN([C@H](C)CO)C(=O)c2cc(NC(=O)CCC(F)(F)F)ccc2O1,3.27%
2,CO[C@@H]1CN(C)C(=O)c2cc(NC(=O)Nc3ccc(F)cc3)ccc2OC[C@@H](C)NC[C@@H]1C,-1.25%
3,Cc1noc(C)c1S(=O)(=O)Nc1ccc2c(c1)C(=O)N([C@H](C)CO)C[C@@H](C)[C@@H](CN(C)Cc1ccccc1)OCCCC[C@@H](C)O2,3.09%
4,Cc1cccc(NC(=O)Cc2ccc(Br)cc2)n1,44.9% (active)
5,O=C(COc1cccnc1[N+](=O)[O-])Nc1ccc(Cl)cc1F,43.4% (active)
6,CN(C)CC(=O)Nc1ccc2c(c1)[C@@H]1C[C@H](CC(=O)NCC3CC3)O[C@@H](CO)[C@@H]1O2,5.49%
7,Nc1nc(COC(=O)CCC(=O)c2ccc(Cl)cc2)nc(Nc2ccccc2)n1,-2.01%
8,CNC[C@@H]1Oc2ccc(NS(=O)(=O)c3c(C)noc3C)cc2CC(=O)N([C@@H](C)CO)C[C@@H]1C,1.22%
9,COc1ccc(C#Cc2cnc3c(c2)C(=O)N([C@H](C)CO)C[C@@H](C)[C@H](CN(C)C(=O)Nc2cccc(OC)c2)O3)cc1,4.12%
10,COc1cccc(NC(=O)CSc2nnc(-c3cccnc3)o2)c1,13.3%
11,CCOc1ccc2cc(C#N)c(SCC(=O)OC)nc2c1,66.4% (active)
12,COc1ccc(NC(=O)Nc2ccc3c(c2)C(=O)N([C@H](C)CO)C[C@H](C)[C@@H](CN(C)Cc2ccccc2)OCCCC[C@H](C)O3)cc1,3.05%
13,O=C(NCCCn1ccnc1)c1cc(-c2ccccc2)on1,47.2% (active)
14,CCC(=O)N1[C@@H]2c3ccc(-c4ccc(F)cc4)c(=O)n3C[C@H]1[C@H](CO)[C@H]2C(=O)N(C)C,-3.81%
15,O=C(NCc1ccccn1)c1cc(-c2ccccc2Cl)on1,54.4% (active)
16,C[C@H](CO)N1C[C@H](C)[C@H](CN(C)S(=O)(=O)c2ccccc2)Oc2ccc(NC(=O)Cn3cnnn3)cc2C1=O,2.23%
17,COc1ccccc1S(=O)(=O)N[C@@H]1CC[C@@H](CCNC(=O)C2CCCCC2)O[C@@H]1CO,-1.9%
18,C[C@@H]1CN([C@H](C)CO)C(=O)CCCn2cc(nn2)CO[C@@H]1CN(C)Cc1ccc2cccnc2c1,-4.13%
